PubChem BioAssay AID1745849 (National Center for Advancing Translational Sciences (NCATS), 2022)
Among all 2,100 compounds or so, about 320 (15%) were called active. Another 52% or so got no clear call; they are omitted. The list shows a part of the results. Values without a mark were called inactive. Calls come from the whole dose curve; as a rule, active = well fitted cell-killing curve with a large enough effect; inconclusive = small, poorly fitted or top-dose-only effect, or effect the other way; inactive = flat fitted curve, though single readings scatter.

Assay: Viability Counterscreen for CMV-Luciferase Assay of Inhibitors of ATXN expression; note: nearly all actives have a fitted effect of over 55% in size
Settings: HEK-293 CMV-luciferase cells viability, protease fluorescence, 24 h; activity change, negative = cytotoxicity: at the top concentration
Source text: PI: Daniel Scoles Ph.D. University of Utah School of Medicine, Salt Lake City, Utah MLPCN Grant: NS073009 Spinocerebellar ataxia type 2 (SCA2) is a multisystem neurodegenerative disease caused by a dominantly acting mutation leading to expansion of a polyQ domain in the ataxin-2 protein (ATXN2). SCA2 patients develop progressive ataxia and later lose function in other neuronal systems. Prominent parkinsonian signs develop in some patients. Like many neurodegenerative disorders, no symptomatic or disease-modifying treatments are known. The primary objective of the proposed research is to identify compounds inhibiting ATXN2 expression and to test them for efficacy in SCA2 mouse models. We have developed a cell-based assay paired with an in vivo mouse model using identical luciferase expression constructs. This approach takes advantage of an ATXN2-luciferase transgene, with the luciferase gene flanked by the upstream and downstream portions of the ATXN2 gene. Here we describe a 5-7 dose quantitative high thoroughput screen (qHTS) for compounds lowering ATXN2 expression. We screened the NIH Molecular Libraries Small Molecule Repository (MLSMR) and NCGC's mechanistically annotated (MIPE) and drug repurposing (NPC) collections of compounds for lowering expression of an ATXN2-luciferase reporter in HEK-293 cells. The assay is a multiplexed cell viability assay to ensure target reduction in the absence of cytotoxicity. Secondary qHTS assays included a CMV-luciferase reporter expressed in HEK-293 cells as well as a biochemical assay using recombinant luciferase to detect inhibitors of the reporter enzyme. Compounds that inhibit ATXN2 expression but is not cytotoxic were selected for confirmatory and secondary screens.
PROTOCOL TABLE (as described by Inglese J, Shamu CE and Guy RK. 2007) SEQUENCE No. (e.g., 1, 2, 3, etc.); […] (e.g., Cells, Incubation, Reagent, etc.); VALUE; DESCRIPTION. 1; Cells; 4 uL; white, solid bottom, 1536-well Greiner assay plate. 2; Incubation; 2 hr; 37 degree C in 5% humidified CO2. 3; Compounds; 23 nL; Kalypsis pintool (Wako USA) equipped with a 1536-well pin head. 4; Incubation; 24 hr; 37 degree C in 5% humidfified CO2. 5; Reagent; 1 uL; Gly-Phe-7-Amino-4-trifluoromethylcoumarin. 6; Incubation; 30 min; 37 degree C in 5% humidfified CO2. 7; Detection; Fluorescence; Viewlux plate reader (PerkinElmer). 8; Reagent; 3 uL; SteadyGlo luciferase solution (Promega). 9; Incubation; 5 min; room temperature. 10; Detection; Luminescence; ViewLux plate reader (PerkinElmer). NOTES (numbers refer to Sequence numbers above) 1. HEK-293 cells expressing CMV-luciferase reporter (designated as SC cells) were suspended in phenol-red free DMEM and dispensed in assay plates using a Multidrop Combi dispenser (Thermo Fisher Scientific). 2. Assay plates were incubated. Evaporation was prevented by covering assay plates with metal lids containing holes to allow gas diffusion. 3. Compounds were added in a dose response manner with the final concentrations of 57, 11.4, 2.28, 0.46, 0.091, 0.018, 0.0037 uM. Vehicle-only plates, with DMSO being pin-transferred to columns 5-48, were inserted uniformly at the beginning and the end of each library to monitor and record any shifts in assay performance. 5. 125 uM Gly-Phe-7-Amino-4-trifluoromethylcoumarin (MP Biomedicals) working concentration was used at a final concentration of 25 uM. 7. To assess cell viability; the assay plates were read using the ViewLux high-throughput CCD imager (PerkinElmer), wherein single end-point fluorescence measurement was acquired (excitation 405/10; emission 540/25 nm). 8. Detection reagent SteadyGlo Luciferase (Promega) was added to the assay plate. 10. Luminescence is then measured on the ViewLux imager equipped with a clear emission filter using a 2 sec exposure. […]
% is set by controls: 0 for no effect and ±100 for the full control effect; potency is the fitted concentration of half-maximal effect.

Structure (SMILES) | activity change, negative = cytotoxicity | Potency
CCC(C)(C)c1ccc(Oc2ccc(N)cc2)cc1 | 26.6% [at 57.5 µM] | –
CCOc1cc(CNCCO)cc(Br)c1OCc1ccccc1 | 2.53% [at 57.5 µM] | –
CCN1c2ccccc2NC2N=C(OC)C(c3ccccc3)C21 (centres undefined) | – | 12.6 µM (active)
O=C(N/N=C/c1cc(Cl)cc([N+](=O)[O-])c1O)c1cccc(S(=O)(=O)N2CCOCC2)c1 | -29.7% | –
CC1(C)Cc2ccccc2C2=NNC(=O)C2=N1 | – | 25.1 µM (active)
COc1ccc2c(c1)CC(N1CCN(C)CC1)c1cc(OC)ccc1S2 (centres undefined) | – | 28.2 µM (active)
CC1(C)Cc2c(ccc3ccccc23)C2=C(C(=O)N3CCCC3)C(=O)C(=O)N21 | 11.3% [at 57.5 µM] | –
COc1ccc(Cl)cc1C(=O)Nc1ccccc1N1CCN(C(=O)C(C)C)CC1 | -29.9% [at 57.5 µM] | –
CCOCCn1ccc2c(OCC(=O)Nc3ccc(OC)c(OC)c3)cccc2c1=O | -1.79% | –
O=C(CSc1n[nH]c(-c2ccccn2)n1)Nc1cccc(Cl)c1 | – | 10 µM (active)
NS(=O)(=O)c1ccc(N2N=C(c3ccccc3)CC2c2ccc(F)cc2)cc1 (centres undefined) | 12.7% | –
CC1(C)COCN1S(=O)(=O)c1ccc(C(=O)Nc2nnc(-c3ccc(Cl)s3)o2)cc1 | -16.1% | –
CCCc1cc(=O)[nH]c(-n2[nH]c3c(c2=O)CCCC3)n1 | – | 22.4 µM (active)
O=C(Nc1nc(-c2ccccc2)cs1)c1ccccc1NS(=O)(=O)c1ccc(F)cc1 | – | 3.16 µM (active)
CCOC(=O)[C@H]1[C@H]2COc3ccc(OC)cc3[C@@H]2N2C(=O)c3cc(OC)c(OC)cc3NC(=O)[C@@]12C | -12.3% | –
O=C(N/N=C/c1cc(Br)ccc1O)C(c1ccncc1)N1CCOCC1 (centres undefined) | -14.8% [at 57.5 µM] | –
CN(C)CCNc1ncnc2c1ncn2[C@H]1CN(Cc2ccc(-c3ccccc3)cc2)C[C@@H](CO)O1 | -5.63% [at 57.5 µM] | –
O=C(NC(c1ccccc1)c1c(O)ccc2ccccc12)c1ccccc1Cl (centres undefined) | -29.6% | –
CCN(CC)S(=O)(=O)c1ccc(C(=O)Nc2ccc(Cc3ccncc3)cc2)cc1 | 3.95% [at 57.5 µM] | –
COc1cnc(-c2ccccn2)nc1NC(C)C | – | 6.31 µM (active)
CC(C)(C)c1ccc(NC(=O)N2CCCN(c3c(Cl)cncc3Cl)CC2)cc1 | 11% [at 57.5 µM] | –
O=c1c2ccc(Cl)cc2nc(-c2cccc(C(F)(F)F)c2)n1O | – | 10 µM (active)
O=C(Nc1nc(NC(=O)c2ccco2)n(-c2ccccc2)n1)c1ccccc1 | – | 12.6 µM (active)
CCCCNC(=O)C1(C)CCCCN1Cc1ccccc1-c1ccccc1 (centres undefined) | -15.7% [at 57.5 µM] | –
Cc1cc(Cl)ccc1-c1cc2nc(NCCCN(C)C)n(C)c(=O)c2s1 | -11.6% | –

Structure (SMILES) | activity change, negative = cytotoxicity | Potency
CC[C@]12c3[nH]c4ccc(Cl)cc4c3CCN1C(=O)[C@@H](CC(=O)NCC13CC4CC(CC(C4)C1)C3)C[C@@H]2C(=O)N1CCN(C(=O)c2ccco2)CC1 | – | 3.16 µM (active)
CC1CCCN(S(=O)(=O)c2ccc(C(=O)Nc3nnc(-c4ccccc4Cl)o3)cc2)C1 (centres undefined) | -14% | –
O=C(NC(=S)N1CCN(c2ccc(F)cc2)CC1)c1cccs1 | -10.7% | –
CCOC(=O)N(C)c1c(CC)nc2c(OCc3ccccc3OC)cccn12 | 14.1% [at 57.5 µM] | –
CC1=C(CC[C@@H](C)CO)OC2CC3C4CCC5CC(O)CCC5(C)C4CC(=O)C3(C)C12 (some centres undefined) | -24.2% | –
CCCC/C(C)=N/NC(=O)c1cn(-c2ccccc2)nc1-c1ccccc1 | -5.57% | –
O=C(CSc1nc2ncc(Br)cc2[nH]1)Nc1ccccc1-c1ccccc1 | -18.9% [at 57.5 µM] | –
Cc1ccc(CN(C)C(=O)CN2C(=O)NC(c3ccccc3)(c3ccccc3)C2=O)c(C)c1 | -27.6% | –
COC(=O)C1=C(C)N(c2ccc(Cl)c(Cl)c2)C(=O)C1 | -5.92% | –
NC(=O)C1CCN(C2=C(Cl)C(=O)c3ccccc3C2=O)CC1 | 24.5% [at 57.5 µM] | –
Cc1ccc(NC(=O)CSc2ccc(Br)cc2)cc1S(=O)(=O)N1CCOCC1 | -20.3% [at 57.5 µM] | –
CN(C)C(=O)c1cccc(-c2cnc3c(NC=O)cc(-c4ccc(F)cc4)cn23)c1 | -18.1% | –
CCC1=C(CC2NCCc3ccccc32)CC2c3cc(OC)c(OC)cc3CCN2C1 (centres undefined) | – | 10 µM (active)
COc1ccc(C(=O)N/N=C/c2ccc(N(C)c3ccccc3)cc2)cc1 | 9.4% | –
CCc1nc2ccccc2c(C(=O)OCC(=O)Nc2ccc(NC(C)=O)cc2)c1C | 3.49% | –
CCC(=O)NC(c1ccc(C)cc1)c1cc([N+](=O)[O-])c2cccnc2c1O (centres undefined) | – | 15.8 µM (active)
Cc1cc(OCc2nc(N)nc(N)c2-c2ccc(Cl)c(Cl)c2)ccc1[N+](=O)[O-] | -24.9% | –
CC(C)(C)c1ccc(C(=O)N2CCCCCC2=O)cc1 | -17.4% [at 57.5 µM] | –
O=C(c1cc(COc2cccc(C(F)(F)F)c2)on1)N1CCC(c2ccncc2)CC1 | -7.2% | –
CCCCC/C=C/C1=CC(=O)C[C@H](c2ccc(OC)c(OC)c2)C1 | -15.6% [at 57.5 µM] | –
O[C@@H]1[C@@H](O)C=C2CCN3Cc4cc5c(cc4[C@H]1C23)OCO5 (some centres undefined) | – | 6.31 µM (active)
CN(C)CCNC(=O)c1cccc(-c2cnc3c(NC=O)cc(-c4cccs4)cn23)c1 | -19.3% [at 57.5 µM] | –
COc1cc(C=CC(=O)c2cc(OC)c(OC)c(OC)c2)cc(OC)c1OC | – | 10 µM (active)
CCCn1ncc(CN2CCC(C(=O)Nc3cccc(-c4cccc(F)c4)c3)CC2)c1C | -27.1% [at 57.5 µM] | –
